# Bioassay records deposited in PubChem BioAssay by Sanford-Burnham Center for Chemical Genomics.
# PPC-1+TRAIL kill: compounds killing PPC-1 cancer cells with TRAIL present, primary screen, TRAIL potentiator project, ATPLite luminescence, uHTS | PPC-1 cells + TRAIL, ATPLite viability luminescence | cell killing (% activity), % at 4 µM or 5 µM | 220,000 tested, 0.41% active;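 active means cell killing above 50% in the first pass at 4 µM, then a duplicate retest at 5 µM averaging 50% or more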;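 further: plate controls were cells with TRAIL plus DMSO for no effect and medium-only wells lacking cells for full effect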
# SENP8 block-1: human SENP8 protease inhibitors, primary screen, biochemical, fluorescence, Nedd8 protein substrate, uHTS | AID 602440, 2012 | 360,000 tested, 0.64% active | Sentrin-specific protease 8 (Homo sapiens), Q96LD8 | inhibition, % at 20 µM | recombinant SENP8; in the data active means inhibition mostly above about 40%, no sharp cut-off; inactive means mostly below about 27%
# SENP8 block-2: SENP8 protease inhibitors, primary screen, biochemical, luminescence; Sentrin-specific protease 8 (Homo sapiens), Q96LD8; purified SENP8, Z-RLRGG-aminoluciferin cleavage; inhibition, % at 10 µM; 330,000 tested, 1.2% active; AID 2540, 2010; in the data active means inhibition above about 50%
# C8 TRAIL sens: viability loss with TRAIL in NB7+C8 cells, primary screen, TRAIL sensitizer project, cell-based, ATPlite luminescence; AID 624354, 2012; inhibition (viability loss, TRAIL sensitization), % at 10 µM; 360,000 tested, 1% active;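 active means compounds causing at least 50% loss of cell viability in the single-dose screen, relative to plate controls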
# SENP7 inh: SENP7 protease inhibitors, primary screen, biochemical, luminescence, uHTS | Sentrin-specific protease 7 (Homo sapiens), Q9BQF6 | recombinant SENP7, Z-RLRGG-aminoluciferin luminescence, 40 min | inhibition, % at 5 µM | 330,000 tested, 1.5% active | AID 434973, 2010;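 active means inhibition above about 50% at the single test dose, limit read from the data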;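 further: plate controls were DMSO with enzyme for no effect and no enzyme buffer wells for full effect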
# SENP6 inh: SENP6 protease inhibitors, primary screen, biochemical, luminescence, uHTS; Sentrin-specific protease 6 (Homo sapiens), Q9GZR1; Recombinant SENP6 catalytic domain, aminoluciferin luminescence; inhibition, % at 10 µM; 330,000 tested, 1.8% active; AID 2599, 2010;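 active means inhibition above about 50% at the single tested dose, limit read from the data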;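 further: plate controls were DMSO wells with enzyme for no effect and DMSO wells lacking enzyme for full effect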
# Target sequence (Q9GZR1 628-1112 limits assumed): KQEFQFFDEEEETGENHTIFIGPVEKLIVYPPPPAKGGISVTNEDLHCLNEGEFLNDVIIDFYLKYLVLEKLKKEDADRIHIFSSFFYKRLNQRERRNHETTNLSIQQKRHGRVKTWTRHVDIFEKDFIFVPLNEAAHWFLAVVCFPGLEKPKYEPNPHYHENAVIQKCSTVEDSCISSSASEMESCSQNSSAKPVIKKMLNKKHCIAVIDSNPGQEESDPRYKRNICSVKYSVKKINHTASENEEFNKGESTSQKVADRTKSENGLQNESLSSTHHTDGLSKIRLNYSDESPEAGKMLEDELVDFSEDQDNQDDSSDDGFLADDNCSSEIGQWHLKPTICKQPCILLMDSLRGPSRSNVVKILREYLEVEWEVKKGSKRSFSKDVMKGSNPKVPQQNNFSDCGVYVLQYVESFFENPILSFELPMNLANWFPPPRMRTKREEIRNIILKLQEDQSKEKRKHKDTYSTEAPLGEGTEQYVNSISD
# PPC-1 tox: cytotoxicity in PPC-1 cells, confirmation, cytotoxicity control for TRAIL apoptosis potentiator project, cell-based, ATP content luminescence. PPC-1 viability, ATPlite luminescence, overnight. 1,200 tested, 50% active. shares compounds with PPC-1+TRAIL kill. cytotoxicity, % at 5 µM;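 active means reconfirmed compounds whose average cytotoxicity reaches 50% or more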;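 further: 0% = DMSO-treated cells and 100% = wells holding medium but no cells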
# SENP8 conf: SENP8 protease inhibitors, retest, confirmation, biochemical, luminescence, single concentration; inhibition, % at 12.5 µM; shares compounds with SENP7 inh; 6,200 tested, 40% active; Recombinant SENP8, Z-RLRGG-aminoluciferin luminescence, 60 min;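 active means mean inhibition across replicates above about 50%, limit read from the data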
# SENP6 conf: SENP6 protease inhibitors, confirmation, biochemical, luminescence, single concentration; shares compounds with SENP7 inh; recombinant SENP6, Z-RLRGG-aminoluciferin luminescence; inhibition, % at 12.5 µM; 6,200 tested, 58% active; AID 488915, 2010
# SENP7 conf: SENP7 protease inhibitors, retest, confirmation, biochemical, luminescence, single concentration; shares compounds with SENP7 inh; inhibition, % at 12.5 µM; AID 488917, 2010; recombinant SENP7, Z-RLRGG-aminoluciferin luminescence, 40 min; 6,200 tested, 69% active
# Casp3 select: caspase-3 protease inhibitors, confirmation, selectivity assay for SENP inhibitor project, biochemical, single concentration | shares compounds with SENP7 inh | purified caspase-3, Z-DEVD-aminoluciferin luminescence, 60 min | inhibition, % at 12.5 µM | 6,200 tested, 60% active | AID 488918, 2010;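 active means mean inhibition above about 50%, limit read from the data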;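 further: plate controls were enzyme with DMSO for no effect and wells without caspase-3 for full effect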
# Target sequence (P42574 28-227 limits assumed): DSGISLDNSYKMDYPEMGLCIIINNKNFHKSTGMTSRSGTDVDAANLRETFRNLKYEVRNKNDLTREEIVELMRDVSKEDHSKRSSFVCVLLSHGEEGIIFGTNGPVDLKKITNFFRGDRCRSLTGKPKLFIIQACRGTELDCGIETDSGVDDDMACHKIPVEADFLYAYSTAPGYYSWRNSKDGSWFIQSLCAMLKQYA
# SENP luc ctr: luminescence interference (SENP counter-screen); shares compounds with SENP7 inh; Pre-incubated SENP8/Z-RLRGG-aminoluciferin, luciferase luminescence interference; inhibition, % at 12.5 µM; 6,200 tested, 39% active; AID 488919;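 active means mean inhibition above about 50% when retested at one dose, limit read from the data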;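 further: plate controls were DMSO wells with completed reaction for no effect and substrate without enzyme for full effect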
# Numbers without * were called inactive; i = inactive; . = not tested or not shown. Most compounds without a hit are left out; they make up all but 3% or so of the library.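 How the source made its calls, unless noted: active means mean inhibition above about 50% in the one-dose retest (limit read from the data); inactive means the rest.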
SMILES,PPC-1+TRAIL kill,SENP8 block-1,SENP8 block-2,C8 TRAIL sens,SENP7 inh,SENP6 inh,PPC-1 tox,SENP8 conf,SENP6 conf,SENP7 conf,Casp3 select,SENP luc ctr
COc1cccc(C(=O)Nc2nc3ccccc3[nH]2)c1,70.8*,-1.0,89.8*,82.7*,95.1*,93.6*,72.8*,5.8,92.7*,101.6*,95.8*,17.2
Cc1cnc(NC(=O)c2cc3ccccc3o2)s1,50.6*,-18.4,54.7*,35.6,75.4*,68.3*,54.5*,37.6,31.2,61.0*,51.2*,36.0
O=C(/C=C\Nc1ccc2c(c1)OCO2)c1cccs1,81.9*,-2.4,93.9*,78.4*,-4.0,-14.2,81.6*,-7.3,99.8*,103.7*,97.9*,34.9
O=C(Nc1ccccc1NS(=O)(=O)c1ccc(F)cc1)C1CCC1,6.3,6.8,2.3,2.2,-1.5,-14.2,10.9,.,.,.,.,.
Nc1ccc(-c2nc3ccc(N)cc3s2)cc1,82.2*,-431.9,85.8*,84.2*,95.1*,95.1*,80.3*,91.6*,92.4*,99.1*,93.2*,90.5*
Cc1ccc(C(=O)Nc2ccc(S(=O)(=O)Nc3cnc4ccccc4n3)cc2)cc1,.,-318.8,4.2,-13.1,1.7,-14.0,.,.,.,.,.,.
CS(=O)(=O)c1ccc(C(=O)OCC(=O)NC23CC4CC(CC(C4)C2)C3)cc1[N+](=O)[O-],-8.1,31.3,1.2,-4.8,2.0,2.5,-9.7,.,.,.,.,.
COc1ccccc1-c1nc(-c2ccccn2)no1,63.3*,-16.1,93.2*,73.2*,98.6*,95.8*,63.3*,12.3,99.1*,102.5*,98.7*,97.1*
Cc1cc(NC(=NC2CC2)c2ccccc2F)n(-c2ccccc2)n1,1.8,9.8,-2.7,1.9,6.0,0.7,.,.,.,.,.,.
COC(=O)c1ccc2nc(-c3ccc4c(c3)OCO4)cn2c1,62.5*,-403.6,49.9,70.4*,77.9*,-1.4,63.1*,16.3,17.1,40.1,58.1*,19.5
On1onc2c3cc(-c4ccccc4)nc3ccc21,23.8,12.0,11.2,2.6,11.3,16.6,17.6,.,.,.,.,.
COc1ccc2c(c1)N(C)/C(=C/c1cccc[n+]1C)S2,.,19.4,-11.4,17.4,-7.9,-34.6,.,.,.,.,.,.
COc1ccccc1OCC(=O)N/N=C1\CCCCc2ccccc21,19.4,16.1,-4.0,5.0,-0.2,1.4,.,.,.,.,.,.
CCn1c(-c2ccco2)nc2ccccc21,18.8,-87.8,-5.2,9.1,6.3,1.8,19.2,.,.,.,.,.
COc1ccc(-c2cc3nc(C)n(N)c(=O)c3s2)cc1,89.2*,-431.8,96.9*,86.4*,100.2*,98.7*,90.5*,98.7*,99.9*,102.9*,98.5*,98.7*
COc1cccc(-c2nc3ccccc3s2)c1O,61.3*,-395.0,53.8*,73.4*,86.4*,76.9*,64.2*,39.0,57.9*,96.5*,74.2*,5.3
COCCn1c(=S)[nH]c2sc3c(c2c1=O)CCC(C)C3 (configuration not stated),.,6.3,-5.2,16.6,0.6,7.8,.,.,.,.,.,.
COc1cc(SC)ccc1C(=O)Nc1ccc2c(c1)OCCO2,68.0*,2.8,62.8*,66.0*,80.7*,78.7*,65.2*,79.6*,81.0*,94.6*,75.3*,64.5*
O=C(NC1CCN(Cc2ccccc2)CC1)c1cccc(S(=O)(=O)Nc2ccc(SC(F)F)cc2)c1,.,16.8,-0.4,-6.4,0.4,2.0,.,.,.,.,.,.
O=C(/C=C\Nc1ccc2c(c1)OCO2)c1ccc2c(c1)OCO2,85.2*,-51.1,30.4,83.4*,86.0*,-6.7,84.2*,9.9,14.7,-1.6,10.5,-1.4
COc1ccc(C(=O)/C=C/Nc2cccc(O)c2)cc1,81.8*,-159.1,87.9*,61.7*,85.4*,92.9*,82.6*,95.5*,96.8*,101.5*,91.0*,91.4*
O=c1c2ccccc2sc2ccc(NCCCN3CCOCC3)cc12,.,-3.5,4.9,10.4,12.9,15.3,.,.,.,.,.,.
CCCCCCOC(=O)c1ccc(N)cc1,-6.8,15.2,5.6,-7.8,9.6,10.8,.,.,.,.,.,.
c1ccc2nc(-c3nc4ccccc4[nH]3)ccc2c1,87.2*,-468.9,96.6*,90.2*,99.7*,96.9*,83.8*,94.8*,97.5*,103.4*,98.2*,48.9
Cc1ccccc1-c1nc(-c2ccccn2)no1,83.5*,12.8,96.1*,87.4*,100.0*,97.1*,80.3*,98.3*,99.2*,101.8*,97.9*,97.7*
SMILES,PPC-1+TRAIL kill,SENP8 block-1,SENP8 block-2,C8 TRAIL sens,SENP7 inh,SENP6 inh,PPC-1 tox,SENP8 conf,SENP6 conf,SENP7 conf,Casp3 select,SENP luc ctr
O=C(/C=C\Nc1ccccc1Br)c1ccc2c(c1)OCO2,93.4*,-20.3,86.4*,91.2*,89.0*,87.1*,93.8*,84.2*,92.8*,97.8*,78.0*,8.5
Cc1cnc(NC(=O)c2sc3ccccc3c2Cl)s1,70.0*,-98.0,66.1*,81.7*,84.0*,80.2*,67.6*,21.3,49.9,53.0*,25.8,7.0
O=C(Nc1ccon1)c1ccc(Br)s1,.,-0.4,-17.4,-2.3,-16.6,-16.7,.,.,.,.,.,.
CC(=Nc1ccccc1)C1=C(O)COC1=O,7.4,10.3,1.3,-3.8,2.4,-17.5,.,.,.,.,.,.
CC(=O)N(c1nnc(-c2cccc(C)c2)s1)C1CCCC1,.,-18.0,-12.5,9.2,-9.1,-10.3,.,.,.,.,.,.
O=C(NC1CCCCC1)c1cc(N2C(=O)CCC2=O)ccc1Cl,.,10.1,0.7,21.8,-4.6,-20.4,.,.,.,.,.,.
O=C(CN1C(=O)NC2(CCc3ccccc32)C1=O)NCC(=O)Nc1ccc(F)cc1 (configuration not stated),.,9.7,-4.4,-4.6,5.5,-9.9,.,.,.,.,.,.
